Experimental data published in PubChem BioAssay (Tox21).
“And” between values parts separate entries of the source, which are not always exact repeats. Equal entries are not always repeated. Results filed as inconclusive are left out. A call without a number means that no potency is given here. More than one record can exist for a structure, and the calls need not agree. The source made the active and inactive calls. The call rests on the fitted dose curve; in most records, active means well fitted inhibition curve with a large enough effect in the repeat runs; inconclusive means weak or mixed curves; inactive means no such curve, though single readings can be large or run the other way. Residues, ends and D or L forms follow the SMILES beside them.

Biological target: Cytochrome P450 1A2 (Homo sapiens) (UniProt P05177)
Assay: Cytochrome P450 Family 1 Subfamily A Member 2 (CYP1A2) small molecule antagonists: luciferase reporter qHTS assay (AID 1671199); further: nearly all actives have a fitted effect of over 50% in size
Settings: P450-Glo CYP1A2 enzyme, luciferin luminescence, 1 h; series mostly up to 115 µM; activity change, negative = inhibition: at the top concentration
Description: National Center for Advancing Translational Sciences [NCATS]
U.S. Environmental Protection Agency [EPA]
National Institutes of Environmental Health Sciences [NIEHS]
National Toxicology Program [NTP]
U.S. Food and Drug Administration [FDA]
Cytochrome P450 (CYP) enzymes are membrane-bound hemeproteins that play a key role in metabolism of drugs and xenobiotics. Evaluation of the effect of chemicals on CYP isozymes is useful to minimize the adverse drug reactions and toxicities in drug development process. Tox21 chemicals were tested for their effect on CYP enzyme activities by using P450-Glo (TM) screening systems (Promega Corporation, Madison, WI). These systems provide a luminescent method containing proluciferin substrates and are converted to luciferin products by CYP isozymes. The luciferin products formed are detected with a luciferin detection reagent, and the amount of light produced is proportional to CYP activity. P450-Glo (TM) CYP1A2 screening system (Catalog. No. V9770) was used to detect the compounds that interfere in CYP1A2 activity. The positive control compound used for CYP1A2 assay is furafylline (Sigma-Aldrich, St. Louis, MO).
Tox21 Assay Protocol Summary:
Two ul of enzyme-substrate mix was dispensed into medium binding white/solid 1536-well plates (Greiner Bio-One North America Inc., Monroe, NC) using a BioRaptr Flying Reagent Dispenser (FRD, Beckman Coulter, Brea, CA). Compounds dissolved in DMSO and positive control (furafyllline) were transferred to the assay plates at 23 nl using a Pintool station (Wako, San Diego, CA). The assay plates were incubated at room temperature for 10 min. Then 2 ul of NADPH regeneration solution was added to each well of the assay plates using an FRD and incubated at room temperature for 1 h. The reaction was stopped by adding 4 ul of detection reagent using an FRD and after 20 min incubation at room temperature the luminescence signal was measured using a ViewLux plate reader (Perkin Elmer, Shelton, CT). Data were expressed as relative luminescence units.
Potency means the concentration at half of the fitted maximal effect.

Cytochrome P450 1A2 (Homo sapiens), sequence (P05177 whole entry, looked up): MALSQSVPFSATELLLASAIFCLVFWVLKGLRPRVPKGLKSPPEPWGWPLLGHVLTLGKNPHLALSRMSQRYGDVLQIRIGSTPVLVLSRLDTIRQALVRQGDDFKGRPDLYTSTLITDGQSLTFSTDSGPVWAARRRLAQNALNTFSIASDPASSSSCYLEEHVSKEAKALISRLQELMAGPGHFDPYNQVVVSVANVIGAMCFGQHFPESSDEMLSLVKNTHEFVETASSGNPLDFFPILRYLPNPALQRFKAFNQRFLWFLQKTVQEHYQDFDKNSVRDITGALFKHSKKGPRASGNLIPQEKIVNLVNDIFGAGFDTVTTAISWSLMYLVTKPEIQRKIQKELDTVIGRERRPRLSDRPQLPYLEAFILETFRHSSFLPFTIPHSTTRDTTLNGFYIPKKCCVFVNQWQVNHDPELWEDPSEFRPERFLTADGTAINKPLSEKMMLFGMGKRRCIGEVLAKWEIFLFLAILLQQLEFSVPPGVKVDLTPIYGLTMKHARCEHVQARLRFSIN

Row | Compound | Potency | activity change, negative = inhibition
1 | O=C(O)CCCCCCCC(=O)O | inactive | 
2 | CC(O)CO (stereo not given) | inactive | 
3 | O=c1ccc2ccccc2o1 | 36.3 µM (active) and 31.7 µM (active) and inactive | 
4 | COC(=O)[C@H](Cc1ccccc1)NC(=O)[C@@H](N)CC(=O)O (H-Asp-Phe-OMe) | inactive | 
5 | O=S(=O)(O)c1ccc2cc(O)ccc2c1 | inactive and 39.9 µM (active) | 
6 | O=C(O)C(=O)O | inactive | 
7 | CCCNC(=O)NS(=O)(=O)c1ccc(Cl)cc1 | inactive and 15.5 µM (active) | 
8 | CC(C)(Oc1ccc(C2CC2(Cl)Cl)cc1)C(=O)O (stereo not given) | inactive | 
9 | CCC1(c2ccccc2)C(=O)NCNC1=O | inactive | 
10 | O=C(O)CS | inactive | 
11 | CCCN(CCC)S(=O)(=O)c1ccc(C(=O)O)cc1 | inactive | 
12 | Cn1c(=O)c2[nH]cnc2n(C)c1=O | inactive | 
13 | CCCCC1C(=O)N(c2ccccc2)N(c2ccccc2)C1=O | inactive | 
14 | CCCCC(CC)COC(=O)/C=C/c1ccc(OC)cc1 (stereo not given) | 19.9 µM (active) and 12.6 µM (active) and 13.8 µM (active) | 
15 | CC(O)C(=O)O (stereo not given) | inactive and 24.5 µM (active) | 
16 | NC(=O)c1cnccn1 | inactive | 
17 | N=C(N)c1ccc(OCCCCCOc2ccc(C(=N)N)cc2)cc1 | inactive | 
18 | NNC(=O)c1ccncc1 | 40 µM (active) and 26.5 µM (active) and 27.5 µM (active) | 
19 | Nc1ccc(C(=O)O)cc1 | inactive | 
20 | NC(N)=NC(=O)c1nc(Cl)c(N)nc1N |  | -18.7% [at 53 µM] (inactive)

Row | Compound | Potency | activity change, negative = inhibition
21 | Cc1cn([C@H]2C[C@H](N=[N+]=[N-])[C@@H](CO)O2)c(=O)[nH]c1=O | inactive | 
22 | O=C1CN(/N=C/c2ccc([N+](=O)[O-])o2)C(=O)N1 | inactive | 
23 | CC(=O)NS(=O)(=O)c1ccc(N)cc1 | inactive | 
24 | OC(Cn1cncn1)(Cn1cncn1)c1ccc(F)cc1F |  | -8.37% [at 53 µM] (inactive)
25 | O=C(c1ccccc1)C(O)c1ccccc1 (stereo not given) | 31.4 µM (active) and 12.9 µM (active) | 
26 | C/C=C/c1ccc(OC)cc1 | inactive and 17.4 µM (active) | 
27 | O=C1NC(=O)c2ccccc21 |  | -20.8% (inactive)
28 | CCCC(O)C(CC)CO (stereo not given) | inactive | 
29 | O=C(O)CCC(=O)O | inactive | 
30 | O=C(O)CCCCC(=O)O |  | -21.5% (inactive)
31 | C[C@]12C=CC(=O)C=C1CC[C@@H]1[C@@H]2[C@@H](O)C[C@@]2(C)[C@H]1CC[C@]2(O)C(=O)CO | inactive | 
32 | CC(=O)OCC(COC(C)=O)OC(C)=O | 62.5 µM (active) and inactive | 
33 | CC(C)[C@@H]1CC[C@@H](C)C[C@H]1O | inactive | 
34 | NC(N)=O | inactive | 
35 | CC1(C)[C@@H]2CC[C@@]1(C)C(=O)C2 | inactive | 
36 | O=C(O)c1cc(N=Nc2ccc(S(=O)(=O)Nc3ccccn3)cc2)ccc1O | inactive | 
37 | O=C(O)c1cccc([N+](=O)[O-])c1 |  | -23.4% (inactive)
38 | c1ccc2[nH]ccc2c1 | 35 µM (active) and 35.6 µM (active) and 17.4 µM (active) | 
39 | Nc1ccc(S(=O)(=O)c2ccc(N)cc2)cc1 |  | 12% [at 53 µM] (inactive)
40 | CCCC(CCC)C(=O)O | 5.62 µM (active) and inactive | 
